# Data: the supplement of paper PMC8728848
# About 410 targets per protein were measured; listed, in parts, are those with the strongest signals and a random draw of the rest.
# What was measured:
# Assay in all cases: glycan array binding signal (z-score within array); higher = stronger binding
# Conditions in all cases: glycan notation: IUPAC condensed, linker removed
# [1] = biological target: Gal(b1-4)GlcNAc(b1-3)[Fuc(a1-3)GlcNAc(b1-6)]Gal(b1-4)Glc
# In short: (§1)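 Glycan array data came from 3228 arrays in the Consortium for Functional Glycomics database, and only arrays with an available protein sequence were kept. Glycan names were put into IUPAC-condensed notation, and columns mapping to the same glycan were averaged. The binding signal is a within-array Z-score, averaged across arrays of one protein sequence run at different concentrations or buffers and across linkers. A negative Z-score can be read as non-binding.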
# Gal(b1-6)Gal = biological target: Gal(b1-6)Gal
# In short: as §1
# [2] = biological target: GalNAc(b1-4)GlcNAc(b1-2)Man(a1-3)[GalNAc(b1-4)GlcNAc(b1-2)Man(a1-6)]Man(b1-4)GlcNAc(b1-4)GlcNAc
# In short: as §1
# GalNAc(b1-6)GalNAc = biological target: GalNAc(b1-6)GalNAc
# In short: as §1
# [3] = biological target: Glc(a1-6)Glc(a1-6)Glc(a1-6)Glc
# In short: as §1
# [4] = biological target: GlcNAc(a1-4)Gal(b1-4)GlcNAc(b1-3)Gal(b1-4)[Fuc(a1-3)]GlcNAc(b1-3)Gal(b1-4)[Fuc(a1-3)]GlcNAc
# In short: as §1
# [5] = biological target: GlcNAc(b1-2)[GlcNAc(b1-4)]Man(a1-3)[GlcNAc(b1-4)][GlcNAc(b1-2)[GlcNAc(b1-6)]Man(a1-6)]Man(b1-4)GlcNAc(b1-4)GlcNAc
# In short: as §1
# [6] = biological target: GlcNAc(b1-2)[GlcNAc(b1-6)]Man(a1-6)[GlcNAc(b1-2)Man(a1-3)]Man(b1-4)GlcNAc(b1-4)GlcNAc
# In short: as §1
# [7] = biological target: GlcNAc(b1-3)Gal(b1-4)GlcNAc
# In short: as §1
# [8] = biological target: GlcNAc(b1-3)Gal(b1-4)GlcNAc(b1-2)[GlcNAc(b1-3)Gal(b1-4)GlcNAc(b1-6)]Man(a1-6)[GlcNAc(b1-3)Gal(b1-4)GlcNAc(b1-2)Man(a1-3)]Man(b1-4)GlcNAc(b1-4)GlcNAc
# In short: as §1
# [9] = biological target: GlcNAc(b1-3)Gal(b1-4)GlcNAc(b1-3)Gal(b1-4)GlcNAc(b1-3)Gal(b1-4)GlcNAc(b1-3)Gal(b1-4)GlcNAc(b1-2)Man(a1-3)[GlcNAc(b1-3)Gal(b1-4)GlcNAc(b1-3)Gal(b1-4)GlcNAc(b1-3)Gal(b1-4)GlcNAc(b1-3)Gal(b1-4)GlcNAc(b1-2)Man(a1-6)]Man(b1-4)GlcNAc(b1-4)[Fuc(a1-6)]GlcNAc
# In short: as §1
# [10] = biological target: GlcNAc(b1-4)[GlcNAc(b1-6)]GalNAc
# In short: as §1
# [11] = biological target: Man(a1-2)Man(a1-3)[Man(a1-2)Man(a1-6)]Man(a1-6)[Man(a1-2)Man(a1-2)Man(a1-3)]Man(b1-4)GlcNAc(b1-4)GlcNAc
# In short: as §1
# Man(a1-3)[Man(a1-6)]Man = biological target: Man(a1-3)[Man(a1-6)]Man
# In short: as §1
# [12] = biological target: Man(a1-3)[Man(a1-6)]Man(a1-6)[Man(a1-2)Man(a1-3)]Man(b1-4)GlcNAc(b1-4)GlcNAc
# In short: as §1
# [13] = biological target: Neu5Ac(a2-3)Gal(b1-3)GalNAc
# In short: as §1
# [14] = biological target: Neu5Ac(a2-3)Gal(b1-3)GlcNAc(b1-2)Man
# In short: as §1
# [15] = biological target: Neu5Ac(a2-3)Gal(b1-4)GlcNAc6S
# In short: as §1
# [16] = biological target: Neu5Ac(a2-3)Gal(b1-4)[Fuc(a1-3)]GlcNAc(b1-3)GalNAc
# In short: as §1
# [17] = biological target: Neu5Ac(a2-6)Gal(b1-4)GlcNAc(b1-2)[Neu5Ac(a2-6)Gal(b1-4)GlcNAc(b1-6)]Man(a1-6)[Neu5Ac(a2-6)Gal(b1-4)GlcNAc(b1-2)Man(a1-3)][GlcNAc(b1-4)]Man(b1-4)GlcNAc(b1-4)GlcNAc
# In short: as §1
# [18] = biological target: Neu5Ac(a2-6)Gal(b1-4)GlcNAc(b1-3)Gal(b1-4)GlcNAc(b1-2)Man(a1-3)[Neu5Ac(a2-6)Gal(b1-4)GlcNAc(b1-3)Gal(b1-4)GlcNAc(b1-2)Man(a1-6)]GalNAc
# In short: as §1
# [19] = biological target: Neu5Ac(a2-6)Gal(b1-4)GlcNAc(b1-3)Gal(b1-4)GlcNAc(b1-3)Gal(b1-4)GlcNAc(b1-2)Man(a1-3)[Neu5Ac(a2-6)Gal(b1-4)GlcNAc(b1-3)Gal(b1-4)GlcNAc(b1-3)Gal(b1-4)GlcNAc(b1-2)Man(a1-6)]GalNAc
# In short: as §1
# [20] = biological target: Neu5Ac(a2-6)Gal(b1-4)GlcNAc(b1-6)[Gal(b1-3)GlcNAc(b1-3)]Gal(b1-4)Glc
# In short: as §1
# [21] = biological target: Neu5Ac(a2-6)Gal(b1-4)GlcNAc(b1-6)[Gal(b1-3)]GalNAc
# In short: as §1
# [22] = biological target: Neu5Gc(a2-3)Gal(b1-3)[Fuc(a1-4)]GlcNAc
# In short: as §1
binder,measurement,setting,value
SP15308F-bth-333-19-333 (Bacteroides thetaiotaomicron) (protein) SCNNEWESEQYVQMVSFKAPVNAQGVTPIYIRYKPEGKVTYQLPLIVSGSTMNSKDLNVHVGLDLDTLDVLNVEHFGSRKELFFKPLENKYYEFPETVQIPAGECTSLLPIDFALKDLDQVDKWVLPLAIQSNDPSHNYQANPRKFYRRAMLRISPFNDYSGQYSATAYKVYFKGNEKEAIVPEYHTSYVIDDKTIFFYAGLIDIDRLDRKYYKIKFEFTEEKIDLQTRKLKISSDNEDINLVVKGQPSYTVEEEMDATRPYLKHIYVTINNLEYEFTDYTSVPGYPLEYVVKGSLTMERKINTQIPDEDQAIEW,glycan array binding signal (z-score),[1],-0.005
same,glycan array binding signal (z-score),Gal(b1-6)Gal,-0.244
same,glycan array binding signal (z-score),[2],1.38
same,glycan array binding signal (z-score),GalNAc(b1-6)GalNAc,2.02
same,glycan array binding signal (z-score),[3],-0.539
same,glycan array binding signal (z-score),[4],2.63
same,glycan array binding signal (z-score),[5],-1.46
same,glycan array binding signal (z-score),[6],-0.327
same,glycan array binding signal (z-score),[7],-0.835
same,glycan array binding signal (z-score),[8],2.85
same,glycan array binding signal (z-score),[9],2.43
same,glycan array binding signal (z-score),[10],0.249
same,glycan array binding signal (z-score),[11],-0.143
same,glycan array binding signal (z-score),Man(a1-3)[Man(a1-6)]Man,-0.694
same,glycan array binding signal (z-score),[12],-0.363
same,glycan array binding signal (z-score),[13],1.83
same,glycan array binding signal (z-score),[14],1.15
same,glycan array binding signal (z-score),[15],1.4
same,glycan array binding signal (z-score),[16],3.76
same,glycan array binding signal (z-score),[17],0.627
same,glycan array binding signal (z-score),[18],3.27
same,glycan array binding signal (z-score),[19],2.6
same,glycan array binding signal (z-score),[20],-0.927
same,glycan array binding signal (z-score),[21],-0.014
same,glycan array binding signal (z-score),[22],0.217
